Test results taken from PubChem BioAssay (NCI).
This is part of a sample that, as a whole, favours compounds with a hit. Of some 83,000 tested, about 20% had one in any assay.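 Step 1: grow cells in 96-well plates. Step 2: add test compound at a single concentration. Step 3: incubate 48 h. Step 4: record percent growth.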 Active and inactive are the calls of the source. The calls were made as follows: active = growth percent below 10; inactive = the rest.

What was measured:
Assay in all cases: NCI-60 one-dose screen, 48 h (100 = growth as untreated, 0 = no growth, -100 = all killed)
Conditions in all cases: 10 µM
[1] = system: SN12C renal
[2] = system: UO-31 renal
[3] = system: TK-10 renal
[4] = system: CAKI-1 renal
[5] = system: A498 renal
[6] = system: CCRF-CEM leukemia
[7] = system: MOLT-4 leukemia
[8] = system: SR leukemia
[9] = system: RPMI-8226 leukemia
[10] = system: OVCAR-8 ovarian
[11] = system: OVCAR-5 ovarian
[12] = system: OVCAR-4 ovarian
[13] = system: IGROV1 ovarian
[14] = system: OVCAR-3 ovarian
[15] = system: HS 578T breast
[16] = system: NCI/ADR-RES ovarian
[17] = system: T-47D breast
[18] = system: ACHN renal
[19] = system: SK-OV-3 ovarian

Measured: growth

O=C(C[P+](c1ccccc1)(c1ccccc1)c1ccccc1)C[P+](c1ccccc1)(c1ccccc1)c1ccccc1
active: [1] -45.9% | [2] -98.2% | [3] -94.1% | [4] -96.1% | [5] -93.8% | [6] -24% | [7] -28.9% | [8] -19.6% | [9] -40.6% | [10] -42.1% | [11] -94.9% | [12] -55.8% | [13] -69.3% | [14] -92.9% | [15] -5.42% | [16] 1.56% | [17] -45.2%

CS(=O)(=O)Nc1cccc(-c2cc(-c3ccccc3Cl)c(C#N)c(N)n2)c1
active: [14] -29.3% | [15] -1.53%
inactive: [1] 51.6% | [2] 26% | [3] 63.5% | [18] 46.8% | [4] 16.1% | [6] 20.6% | [7] 24.6% | [8] 23.9% | [10] 44% | [11] 56.3% | [12] 47.1% | [19] 22% | [13] 51.4% | [17] 36.9%

CC/C(=C(/c1ccc(OCCN(C)C)cc1)c1ccc(OC(=O)CCCCCCCCC(=O)c2c(C)[nH]c(/C=C3\N=C(c4ccc[nH]4)C=C3OC)c2C)cc1)c1ccccc1
inactive: [1] 74.7% | [2] 62.2% | [3] 98% | [18] 87.6% | [4] 47.1% | [6] 23.5% | [7] 36.2% | [8] 47.8% | [9] 48.4% | [10] 86.8% | [11] 103% | [12] 61.6% | [19] 80.7% | [13] 90.3% | [14] 89.6% | [15] 58.3% | [16] 91.8% | [17] 48.3%

CCOC(=O)c1ccc(NC(=O)Nc2ncc(Cl)cc2Cl)cc1
inactive: [1] 86.8% | [2] 96.4% | [3] 108% | [18] 107% | [5] 91.9% | [6] 81.7% | [7] 93.2% | [8] 95.9% | [9] 94.5% | [10] 97.7% | [11] 101% | [12] 104% | [19] 100% | [13] 115% | [14] 150% | [15] 132% | [16] 101% | [17] 73.4%

O=C(Nc1ccccc1)Nc1cccc(-n2cc(-c3ccncc3)c(-c3ccc(O)c(Cl)c3)n2)c1
inactive: [1] 59.1% | [2] 26.9% | [3] 88.8% | [4] 30.1% | [5] 82.5% | [6] 29.9% | [7] 38.3% | [8] 11.9% | [10] 42.7% | [12] 72.8% | [19] 58.6% | [13] 89.7% | [14] 73.8% | [15] 40% | [16] 83.2% | [17] 44.6%
active: [9] 9.53%

COc1ccc(-n2c(SCc3cc(OC)c(OC)c(OC)c3)nc3ccc(C)cc3c2=O)cc1
inactive: [1] 82.2% | [2] 47.2% | [3] 94.2% | [4] 54.2% | [5] 38% | [7] 56% | [8] 23% | [10] 84.2% | [11] 80.6% | [12] 67.2% | [19] 73.8% | [13] 62% | [14] 59.9% | [15] 77.7% | [16] 45.8% | [17] 67.8%

CCCCC(CCCCCC(CCCC)NCc1ccc2c(c1)OCO2)NCc1ccc2c(c1)OCO2 (stereo not given)
active: [1] -92.6% | [2] -100% | [3] -88% | [18] -100% | [4] -87.9% | [6] -32.8% | [7] -66.7% | [9] -59.2% | [10] -83.2% | [11] -100% | [12] -98.9% | [19] -100% | [13] -100% | [14] -100% | [15] -67.7% | [16] -99% | [17] -76.6%

COc1ccccc1CNCCN1C(=O)c2ccc3c4c(ccc(c24)C1=O)C(=O)N(CCNCc1ccccc1OC)C3=O
active: [1] -91% | [2] -92.4% | [3] -30.8% | [18] -59.6% | [4] -31.3% | [6] -50.3% | [7] -41.9% | [8] -47.1% | [9] -67.7% | [10] -77.7% | [11] -52.6% | [12] -99.7% | [19] -79.6% | [14] -78.5% | [16] -62.6% | [17] -65.8%

COc1ccc(-c2nc3sccn3c2-c2nc3c([nH]2)C(=O)c2ccccc2C3=O)cc1
inactive: [1] 86% | [2] 71.3% | [3] 111% | [4] 84.7% | [5] 49.7% | [6] 79.9% | [7] 76% | [8] 76.6% | [9] 74.7% | [10] 96.2% | [11] 89.8% | [12] 84.1% | [19] 109% | [13] 105% | [14] 114% | [15] 90.6% | [16] 86.5% | [17] 72%

Nc1nc(N)c(NC(=O)CNc2ccc(C(=O)O)cc2)c(N)n1
inactive: [1] 97.1% | [2] 94.1% | [3] 108% | [4] 91.5% | [5] 101% | [6] 98% | [7] 107% | [9] 98% | [10] 105% | [11] 108% | [12] 104% | [19] 107% | [13] 118% | [14] 118% | [15] 103% | [16] 123% | [17] 94.6%

CCCCCCNC(=O)Oc1ccc(/C(=C(/CC)Cc2ccccc2)c2ccc(OCCN3CCCCC3)cc2)cc1
inactive: [1] 80.7% | [2] 60.4% | [3] 93.7% | [18] 100% | [4] 96.9% | [6] 66.7% | [7] 55.2% | [9] 68.2% | [10] 81.6% | [11] 94% | [12] 69.9% | [19] 86.3% | [13] 91.1% | [14] 87.8% | [15] 83.5% | [16] 81.8% | [17] 51.3%
active: [8] 0.769%

O=C1/C(=C/c2ccc(Cl)cc2)SC(=Nc2ccc(Cl)cc2)N1Cc1nc2ccccc2[nH]1
inactive: [1] 79.3% | [2] 37.5% | [3] 104% | [18] 91.9% | [6] 62.6% | [7] 57.3% | [8] 46.6% | [10] 66.9% | [11] 107% | [19] 97.6% | [13] 64.8% | [14] 81.6% | [15] 114% | [17] 78.1%
active: [4] 8.38%

COc1ccc(OC)c(/C=C/c2nnc(Nc3ccc(Cl)cc3)o2)c1
active: [2] 4.98% | [12] -16% | [15] 6.91% | [17] -4.56%
inactive: [1] 44.9% | [3] 39.1% | [18] 32.6% | [6] 90.1% | [7] 89.7% | [8] 78.9% | [10] 66.7% | [11] 103% | [19] 32.9% | [13] 80.6% | [14] 32.1%

CC1CC(=O)OC(C)C1 (stereo not given)
inactive: [1] 109% | [2] 94.1% | [3] 104% | [4] 93% | [5] 96.1% | [6] 101% | [9] 104% | [10] 104% | [11] 105% | [12] 97.6% | [19] 101% | [13] 107% | [14] 116% | [15] 112% | [16] 112% | [17] 107%

O=S(=O)(NCCNc1nccc(-c2c(-c3ccc(F)cc3)nc3sccn23)n1)c1ccc2ccccc2c1
inactive: [1] 80.7% | [2] 43.4% | [3] 83.7% | [4] 68.5% | [5] 79.5% | [6] 61.7% | [7] 54% | [9] 60.2% | [10] 69.6% | [11] 130% | [12] 96.2% | [19] 85.2% | [13] 49.4% | [14] 87.9% | [15] 111% | [16] 84.4% | [17] 61.9%

C#Cc1ccc(-n2c(/C=C/c3ccc4ccccc4c3)nc3ncccc3c2=O)cc1
inactive: [1] 28.9% | [2] 13.7% | [3] 21.4% | [4] 13% | [10] 38.5% | [11] 105% | [19] 68.9% | [13] 52.7% | [14] 17% | [15] 72.8% | [16] 42.5% | [17] 42.7%
active: [5] -2.88% | [6] 2.66% | [7] 4.88% | [8] 4.43% | [9] -8.86% | [12] -3.79%

O=C(Nc1cccc(-n2cc(-c3ccncc3)c(-c3ccc(O)c(Cl)c3)n2)c1)c1cc(C(F)(F)F)cc(C(F)(F)F)c1
inactive: [1] 63.6% | [2] 47.8% | [3] 62% | [4] 30.7% | [5] 57.2% | [6] 29.5% | [7] 34.4% | [8] 39.1% | [9] 28.8% | [10] 42.9% | [11] 75% | [12] 53.9% | [19] 87.7% | [13] 71.8% | [14] 35.7% | [15] 60.2% | [16] 58.5% | [17] 25.6%

COc1ccc(-c2nc(-c3nc4cc(Cl)c(F)cc4[nH]3)c3ccccn23)cc1
active: [9] 8.97%
inactive: [1] 66.3% | [2] 28% | [3] 64.7% | [4] 67.1% | [5] 32.4% | [6] 35.6% | [7] 43.4% | [8] 33.7% | [10] 40.5% | [11] 98% | [12] 57.6% | [19] 105% | [13] 74.6% | [14] 81.3% | [15] 133% | [16] 60.2% | [17] 39.7%
